Assay outcomes from PubChem.
A selection: hits, their analogues and other compounds. The true share with any hit is near 1.2%.
PLCb3 inh: PLC-beta3 (human) inhibition, primary screen; Purified PLC-beta3, fluorogenic substrate, fluorescence; 0.18% of 370,000 active; Q01970; inhibition, % at 12.2 µM; in the data active = inhibition above about 11%;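 also: 0% = median of compound wells on plate and 100% = full blocker control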
PLCg1 inh: inhibitors of human phospholipase C gamma1; P19174; purified PLC-gamma1, fluorogenic substrate, fluorescence; inhibition, % at 12.2 µM; 0.84% of 370,000 active; AID 720700
NPR2 activator: GC-B (human) receptor activation; P20594; HEK293-GC-B cells, CNP EC30, cGMP TR-FRET; 0% at EC30 CNP, 100% saturating CNP; activation, % at 10 µM; 0.11% of 370,000 active; AID 1920062;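 active = activation at 10 µM reaching about 35% in either raw or pattern-adjusted values, limit read from the data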
GC-A act: GC-A (human) enzyme activation. activation, % at 10 µM. AID 1671463. P16066. HEK293 GC-A cells, cGMP TR-FRET, EC30 ANP; 0% at EC30 ANP, 100% saturating ANP. 0.14% of 370,000 active; in the data active = activation above about 40%
PLCgamma1 ctr: counter-screen for PLC-beta3 inhibitors: inhibitors of human PLC-gamma1; shares compounds with PLCg1 inh; purified PLC-gamma1, fluorogenic substrate, fluorescence; inhibition, % at 12.3 µM; 3.1% of 3,300 active; AID 743258
PLCb3 confirm: confirmation of human PLC-beta3 inhibitors | shares compounds with PLCg1 inh | purified PLC-beta3, fluorogenic substrate fluorescence | inhibition, % at 12.3 µM | 1% of 3,300 active | AID 743261; in the data active = inhibition above about 11%
* hit, by the source's call; i = inactive; x = no result shown. Rule as the data show it, unless noted: active = inhibition above about 9.5%; inactive = the rest.

SMILES | PLCb3 inh | PLCg1 inh | NPR2 activator | GC-A act | PLCgamma1 ctr | PLCb3 confirm
COC(=O)[C@]12C[C@H](CC(=O)N3CCCC3)C(=O)N(Cc3cccc4ccccc34)C1=C[C@H](COCc1ccccc1)O[C@@H]2C | 3 | 9.5* | 5 | -4 | 4 | 7
COc1ccccc1C(=O)N1CC(=O)Nc2ccc(F)cc2C1c1ccccc1 (stereo not drawn) | 3 | 9.6* | -3 | -11 | -10 | -2
Cc1ccc(SCCN2CCC(C(C)(C)C)CCC2=O)cc1 (stereo not drawn) | 6 | 4 | 1 | 2 | x | x
COc1ccc(C(=O)N2CCC(N3CCN(c4ccccc4)CC3)CC2)cc1OC | 5 | 3 | 0 | -1 | x | x
O=C(COc1ncnc2ccccc12)Nc1ccc(S(=O)(=O)N2CCOCC2)cc1 | -7 | 1 | 7 | 2 | x | x
CCCCn1c(N)c(N(Cc2ccccc2OC)C(=O)CC2OC(=O)c3ccccc32)c(=O)[nH]c1=O (stereo not drawn) | 2 | 0 | 2 | 1 | x | x
O=C(Nc1nc2ncccn2c1-c1ccccc1)C1CC1 | i | i | 2 | 3 | x | x
CCC(C)c1ccccc1NS(=O)(=O)c1cnn(CC)c1 (stereo not drawn) | 4 | 9.8* | -2 | 1 | -2 | 1
COc1ccc([N+](=O)[O-])cc1NC(=S)NC(NC(=O)C(c1ccccc1)c1ccccc1)C(Cl)(Cl)Cl (stereo not drawn) | 8 | 12* | -5 | 1 | -4 | -1
Cc1cccc(N2CCN(S(=O)(=O)c3cc4c(cc3Cl)NC(=O)CO4)CC2)c1C | 1 | 10* | 1 | -2 | 2 | -3
CCOc1cc(/C=N/Nc2nnc(C)n2N)ccc1O | 5 | 20* | 1 | -8 | -5 | -1
Cc1nnc(NC(=O)c2ccncc2)s1 | -1 | 2 | 3 | 1 | x | x
CCN(CC)S(=O)(=O)c1ccc(C(=O)OCn2nnc3ccccc3c2=O)cc1 | 17* | 7 | 1 | 4 | -2 | -1
CCSc1nnc(NC(=O)c2cc(C)oc2C)s1 | 3 | 11* | 0 | 2 | -6 | -3
CCOC(=O)C1C(=O)OC(C)(C)C1C(C)C(=O)c1ccc(C)cc1 (stereo not drawn) | 9 | 9.5* | 0 | -2 | -2 | -4
C[C@H](CO)N1C[C@H](C)[C@@H](CN(C)S(=O)(=O)c2ccc3c(c2)OCCCO3)OCc2cn(nn2)CCCC1=O | 4 | 9.5* | -2 | 1 | -3 | -2
Cc1ccc(NC(=O)COc2cccc3ccc(C)nc23)c(Br)c1 | 1 | 13* | 3 | -2 | -8 | -5
O=C1/C(=C/C=C/c2ccco2)SC(=S)N1NS(=O)(=O)c1ccccc1 | -53 | -9 | 2 | -11 | x | x
CCN(CCNC(=O)c1ccc(CSc2nc3ccncc3[nH]2)cc1)c1ccccc1 | 3 | 2 | 1 | 3 | x | x
CCOC(=O)c1c(C)nc(C)c(C(=O)OCC)c1-c1ccc(OC)cc1 | -1 | 3 | -4 | -6 | x | x
CC(=O)Nc1ccc(S(=O)(=O)NCC2CCC(C(=O)N3CCCCC3)CC2)cc1 (stereo not drawn) | -8 | 9.9* | -1 | 2 | -4 | -3
CC1(C(=O)NS(=O)(=O)C2CC2)CCCN(C(=O)COc2ccc(Cl)cc2Cl)C1 (stereo not drawn) | -1 | 3 | 1 | -3 | x | x
Clc1nnc(Cl)c2c1ncn2Cc1ccccc1 | 4 | 11* | -3 | 0 | -3 | -1
CCOc1cc(/C=N/NC(=O)C(=O)N/N=C/c2ccc(O)c(OCC)c2)ccc1O | -25 | -14 | 7 | -4 | x | x
COc1ccc(S(=O)(=O)N2CCCCCC2)cc1 | -3 | -1 | 3 | -1 | x | x
SMILES | PLCb3 inh | PLCg1 inh | NPR2 activator | GC-A act | PLCgamma1 ctr | PLCb3 confirm
Nc1nonc1-c1nc2ccccc2n1Cc1ccc(Cl)cc1 | -6 | 11* | 5 | 1 | -8 | -6
CCCn1c(N2CCN(C)CC2)nc2c1c(=O)[nH]c(=O)n2C | 4 | 3 | 2 | -1 | x | x
COc1ccc(OC)c(CN2CCN(S(=O)(=O)c3ccc(NC(C)=O)cc3)CC2)c1 | 3 | 8 | 3 | 3 | x | x
COc1ccc(OCc2nnc(SCC(=O)N3c4ccccc4Sc4ccc(Cl)cc43)o2)cc1 | 0 | 9.6* | -5 | -2 | 9 | 4
COc1ccc(F)cc1S(=O)(=O)n1cc(C)nc1-c1ccccc1 | 11* | 7 | 1 | 3 | -5 | -14
N#C/C(=C/c1cccc([N+](=O)[O-])c1)C(=O)Nc1ccccc1O | -5 | 1 | -12 | -34 | x | x
CN(CCO)C(=O)C1CCN(c2ncc(C(F)(F)F)cc2Cl)CC1 | 3 | 2 | 0 | 2 | x | x
O=C(NCCN1C(=O)CSC1=O)C1CC(=O)N(c2ccccc2)C1 (stereo not drawn) | 2 | 10* | 0 | 1 | -6 | -1
CN1C(=O)CSC1=NC12CC3CC(CC(C3)C1)C2 | 4 | 11* | 2 | 2 | -10 | -3
O=C(COc1cccnc1[N+](=O)[O-])c1ccc(Cl)s1 | -22 | -10 | 3 | -2 | x | x
CCn1c2c(c(C)cc1=O)C(=O)CC(C)(C)C2 | -1 | 0 | 1 | 0 | x | x
COc1ccc(S[C@]2(C(=O)N3CCN(C(C)=O)CC3)CC(=O)N(C(=O)CCc3ccccc3)[C@@H]2c2ccc(OC)cc2)cc1 | -1 | 11* | 2 | -2 | 1 | -1
CCOc1ccc(C)cc1S(=O)(=O)Nc1cccnc1 | 4 | 9.8* | 0 | -5 | -20 | -2
CCOC(=O)c1sc(NC(=O)CCCCl)nc1C | 5 | 9.8* | -2 | -1 | -1 | -2
O=C(CCN1C(=O)/C(=C\c2ccco2)SC1=S)Nc1ccc(C(=O)O)c(O)c1 | -7 | 37* | -4 | -5 | 14* | -25
CCOc1ccccc1NC(=S)N(CCCN1CCOCC1)Cc1cn(C)c2ccccc12 | -4 | 14* | -2 | -3 | -2 | 2
O=C(COC(=O)C1CC1)Nc1nc(-c2ccc(F)c(F)c2)cs1 | -7 | 7 | 2 | 25 | x | x
CC1=C(C(=O)OCc2ccccc2)N2C(=O)[C@@H](NC(=O)COc3ccccc3)[C@H]2SC1 | -1 | -1 | 2 | -2 | x | x
CN(C)S(=O)(=O)c1ccc(Cl)c(NC(=O)COC(=O)C2CSC3(C)CCC(=O)N23)c1 (stereo not drawn) | 0 | -1 | 1 | -1 | x | x
CC1CN(Cc2ccc(Cl)cc2Cl)CC(C)O1 (stereo not drawn) | 1 | 4 | 4 | -1 | x | x
COc1ccc(COC(=O)C2CC(=O)N(Cc3ccccc3)C2)cc1 (stereo not drawn) | -5 | 2 | -2 | 0 | x | x
Cc1ccc(N(CC(=O)N/N=C/c2cccnc2)S(=O)(=O)c2ccccc2)cc1 | 2 | 3 | -14 | -6 | x | x
N/C(=N\O)c1ccc(N2CCN(c3ncccc3C(F)(F)F)CC2)nc1 | -5 | 5 | 2 | 1 | x | x
CN1CCN(C2CN(Cc3cn(Cc4ccc(C(F)(F)F)cc4)nn3)S(=O)(=O)C2)CC1 (stereo not drawn) | -1 | -2 | 1 | -1 | x | x
O=C(CN1CCN(c2ccccc2F)CC1)Nc1ccccc1F | 2 | 4 | -3 | 0 | x | x
Cc1cc(NCc2ccccc2)n2ncc(-c3ccccc3)c2n1 | -364 | -267 | -2 | 2 | x | x
COC(=O)[C@]12C[C@H](CC(=O)N3CCCCC3)C(=O)N(Cc3ccccc3)C1=C[C@H](C(C)C)O[C@@H]2C1CC1 | 13* | 8 | -2 | -3 | -5 | -3
